The campaign covered roughly 150,000 compounds. About 540 (0.36%) showed an effect of 50% or more. This excerpt belongs to a sample that is enriched for strong results.
system: Plasmodium falciparum; experiment: Primary screen in NF54 nanoGlo assay, in single point, at 2uM, 72h; a lower Z score goes with more inhibition; assay type: functional, Erythrocyte; conditions: timepoint 72 hour

First: CCn1c(-n2nc(C)nc2[C@H]2CCS(=O)(=O)C2)nc2ccccc21
Second: Cc1nn(C(C)(C)C)c2nc(C3CC3)cc(C(=O)N(C)c3ccccc3)c12
The “% Inhibition” value of the first is lower: 4% for the first, 55% for the second.

First: O=C(CNC(=O)c1cnccn1)NCCc1c[nH]c2ccc(F)cc12
Second: COCCNC(=O)c1coc(CN2C(=O)COc3ccc(C(=O)COc4ccccc4)cc32)n1
The “% Inhibition” value of the first is higher: -5% for the first, -6% for the second.

Compared with `CCn1cc(C#N)c(=O)c2cc(F)c(N3CCN(Cc4ccccc4)CC3)cc21`, `CCn1cc(C(=O)O)c(=O)c2cc(F)c(N3CCN(S(=O)(=O)c4ccccc4)CC3)cc21` is lower in “% Inhibition” value: 68% for the first, 34% for the second.

Compared with `CCn1cc(-c2nc(-c3ccccc3C)no2)c(=O)c2cc(F)c(N3CCOCC3)cc21`, `CCn1cc(-c2nc(-c3ccccc3C)no2)c(=O)c2cc(F)c(N3CCCCC3)cc21` is higher in “% Inhibition” value: 40% for the first, 51% for the second.

Compared with `CCn1cc(-c2nc(-c3ccccc3)no2)c(=O)c2cc(F)c(N3CCCCC3)cc21`, `Cc1ccc(S(=O)(=O)c2cn(Cc3ccccc3)c3cc(N4CCCCC4)c(F)cc3c2=O)cc1` is lower in “% Inhibition” value: -9% for the first, -24% for the second.

Going from `COc1cc(OC)cc(-c2c3c(O)nn(C(C)C)c3nc3[nH]c(=O)n(C)c23)c1` to `COc1cccc(CNS(=O)(=O)c2cc(-c3c(C)nn4c3NC(=O)CCC4=O)ccc2OC)c1`, the “% Inhibition” value rises from -3% to 2%.

Compared with `O=C(Nc1ccc2c(c1)OCO2)c1ccc(=O)n(Cc2ccc(Cl)cc2)c1`, `Cc1ccccc1NC(=O)[C@H]1c2cccc[n+]2CC(=O)N1c1ccc2c(c1)OCO2` is higher in “% Inhibition” value: -15% for the first, -9% for the second.

Going from `CCN(C(=O)c1nn(C)c2ccc(C)cc12)[C@H]1COC[C@@H]1O` to `CCC(CC)C(=O)N(Cc1ccc(-c2ccc(Cl)cc2)o1)[C@H]1CCS(=O)(=O)C1`, the “% Inhibition” value falls from 5% to -7%.

Compared with `COc1cc(Cl)c(CNC(C)(C)CO)cc1OC`, `CC(C)CC(=O)N(Cc1nccn1Cc1ccc(Cl)cc1Cl)CC1CC1` is lower in “% Inhibition” value: 4% for the first, -8% for the second.

First: Cc1n[nH]c(C(=O)N2CCCCCC2)c1Br
Second: Cc1nn(C(C)(C)C)c2nc(C3CC3)cc(C(=O)N3CCN(c4ccccc4)CC3)c12
The “% Inhibition” value of the first is lower: 3% for the first, 7% for the second.

First: N#Cc1nccnc1O[C@H]1CCCN(C(=O)NCc2ccc(Cl)cc2)C1
Second: CN1CCC(Oc2cc(NC(=O)c3cscn3)ccn2)CC1
The “% Inhibition” value of the first is higher: -10% for the first, -16% for the second.

First: Cc1nn(C(C)(C)C)c2nc(C3CC3)cc(C(=O)N(C)Cc3cccc(C#N)c3)c12
Second: Cn1cccc1CCC(=O)NCCc1noc(C2CC2)n1
The “% Inhibition” value of the first is lower: -7% for the first, -5% for the second.

First: CC(C)(C[C@H]1CCCN(C(=O)C2(C)CCCC2)C1)C(N)=O
Second: CC(C)(C)OC(=O)N1CCC[C@@H]1CNC1CC1
The “% Inhibition” value of the first is higher: -4% for the first, -7% for the second.

Going from `COC(=O)C1CN(C(=O)CCc2cnn(C)c2)CC1c1ccccc1` (centres undefined) to `CCn1cc(CN2CCN3C(=O)N(c4ccccc4)C(=O)[C@@H]3C2)cn1`, the “% Inhibition” value rises from -13% to -2%.

First: Cc1ccncc1C(=O)N1CCCN(Cc2ccncc2)[C@H](c2ccccc2)CC(=O)NCC1
Second: COc1cccc(S(=O)(=O)N2CCCN(Cc3ccncc3)[C@H](c3ccccc3)CC(=O)NCC2)c1
The “% Inhibition” value of the first is lower: -4% for the first, 92% for the second.

Going from `O=C1C[C@@H](c2ccccc2)N(Cc2ccncc2)CCCNCCN1` to `O=C1Cc2cc(S(=O)(=O)Nc3ccccc3C(=O)NCc3ccco3)ccc2N1`, the “% Inhibition” value falls from -9% to -32%.

Compared with `COCCN1CC[C@H](c2ncnn2C2CCCCC2)C1`, `CCc1cc(C(=O)N2CC[C@@]3(CCCN(Cc4cccc(OC)c4)C3)C2)on1` is higher in “% Inhibition” value: -7% for the first, -5% for the second.

Compared with `CCc1nccc(CN2CCC[C@H](CS(C)(=O)=O)C2)n1`, `CC(=O)NC[C@H]1CN(c2ccnc(C(C)(C)C)n2)CCO1` is higher in “% Inhibition” value: -20% for the first, -12% for the second.

Going from `Cn1cnc2c1CCN(C[C@H](O)c1ccccc1Cl)C2` to `CC(C)C(=O)NCC(=O)N1CC[C@@]2(CCCN(CCCc3ccccc3)C2)C1`, the “% Inhibition” value falls from 0% to -7%.

First: CC(C)C(=O)N(Cc1ccc(-c2ccc(Cl)cc2)o1)[C@H]1CCS(=O)(=O)C1
Second: CCC(=O)N(Cc1ccc(-c2ccc(Cl)cc2)o1)[C@H]1CCS(=O)(=O)C1
The “% Inhibition” value of the first is lower: 1% for the first, 63% for the second.

Compared with `Cc1nnc(COc2cccc3c2OCCO3)s1`, `Cc1cc(C(=O)NC2(c3ncccn3)CCOCC2)c(C)s1` is higher in “% Inhibition” value: -12% for the first, -4% for the second.

First: CN(Cc1ccc2ccn(C)c2c1)C[C@H]1CCCCO1
Second: O=C1CCCN1Cc1ncnn1Cc1ccc2c(c1)OCO2
The “% Inhibition” value of the first is higher: -2% for the first, -4% for the second.

Compared with `COc1ccc(Br)c(S(=O)(=O)NCC2(C)CCC2)c1`, `COc1ccnc(-c2ccc(F)c3cccnc23)c1` is lower in “% Inhibition” value: 1% for the first, -4% for the second.

Going from `CNC(=O)c1cc(S(=O)(=O)N2CC=CC2)cn1C` to `CC(C)Cc1cnc(NC(=O)N[C@@]2(C)CCOC2)s1`, the “% Inhibition” value rises from -4% to 8%.

Going from `CC(C)(C)OC(=O)N1CC2CC(=O)CC1C2` (centres undefined) to `CC[C@H](C)N1CC(=O)N(c2ccns2)C1=O`, the “% Inhibition” value falls from 3% to -14%.

Compared with `CCc1cc(NC(=O)N[C@@H](C)c2nc(C(F)(F)F)no2)n(C)n1`, `COCc1cnc(NC(=O)NC2(c3ncccn3)CCOCC2)s1` is higher in “% Inhibition” value: -7% for the first, 52% for the second.

Compared with `CCn1c(-n2nc(C)nc2[C@H]2CCS(=O)(=O)C2)nc2ccccc21`, `Cc1nn(C(C)(C)C)c2nc(C3CC3)cc(C(=O)N(C)c3ccccc3)c12` is lower in Z score: -0.76 for the first, -8.04 for the second.

Going from `O=C(CNC(=O)c1cnccn1)NCCc1c[nH]c2ccc(F)cc12` to `COCCNC(=O)c1coc(CN2C(=O)COc3ccc(C(=O)COc4ccccc4)cc32)n1`, the Z score rises from 0.67 to 0.84.

Going from `CCn1cc(C#N)c(=O)c2cc(F)c(N3CCN(Cc4ccccc4)CC3)cc21` to `CCn1cc(C(=O)O)c(=O)c2cc(F)c(N3CCN(S(=O)(=O)c4ccccc4)CC3)cc21`, the Z score rises from -7.22 to 0.66.

First: CCn1cc(-c2nc(-c3ccccc3C)no2)c(=O)c2cc(F)c(N3CCOCC3)cc21
Second: CCn1cc(-c2nc(-c3ccccc3C)no2)c(=O)c2cc(F)c(N3CCCCC3)cc21
The Z score of the first is higher: -3.29 for the first, -3.9 for the second.

Going from `CCn1cc(-c2nc(-c3ccccc3)no2)c(=O)c2cc(F)c(N3CCCCC3)cc21` to `Cc1ccc(S(=O)(=O)c2cn(Cc3ccccc3)c3cc(N4CCCCC4)c(F)cc3c2=O)cc1`, the Z score rises from 1.55 to 2.28.

First: COc1cc(OC)cc(-c2c3c(O)nn(C(C)C)c3nc3[nH]c(=O)n(C)c23)c1
Second: COc1cccc(CNS(=O)(=O)c2cc(-c3c(C)nn4c3NC(=O)CCC4=O)ccc2OC)c1
The Z score of the first is higher: 0.3 for the first, -0.21 for the second.

Compared with `O=C(Nc1ccc2c(c1)OCO2)c1ccc(=O)n(Cc2ccc(Cl)cc2)c1`, `Cc1ccccc1NC(=O)[C@H]1c2cccc[n+]2CC(=O)N1c1ccc2c(c1)OCO2` is lower in Z score: 1.88 for the first, 1.37 for the second.

Going from `CCN(C(=O)c1nn(C)c2ccc(C)cc12)[C@H]1COC[C@@H]1O` to `CCC(CC)C(=O)N(Cc1ccc(-c2ccc(Cl)cc2)o1)[C@H]1CCS(=O)(=O)C1`, the Z score rises from -1 to 0.86.

Going from `COc1cc(Cl)c(CNC(C)(C)CO)cc1OC` to `CC(C)CC(=O)N(Cc1nccn1Cc1ccc(Cl)cc1Cl)CC1CC1`, the Z score rises from -0.67 to 0.76.

First: Cc1n[nH]c(C(=O)N2CCCCCC2)c1Br
Second: Cc1nn(C(C)(C)C)c2nc(C3CC3)cc(C(=O)N3CCN(c4ccccc4)CC3)c12
The Z score of the first is higher: -0.33 for the first, -1.07 for the second.

Going from `N#Cc1nccnc1O[C@H]1CCCN(C(=O)NCc2ccc(Cl)cc2)C1` to `CN1CCC(Oc2cc(NC(=O)c3cscn3)ccn2)CC1`, the Z score rises from 1.77 to 1.85.

Going from `Cc1nn(C(C)(C)C)c2nc(C3CC3)cc(C(=O)N(C)Cc3cccc(C#N)c3)c12` to `Cn1cccc1CCC(=O)NCCc1noc(C2CC2)n1`, the Z score falls from 1.44 to 0.69.

First: CC(C)(C[C@H]1CCCN(C(=O)C2(C)CCCC2)C1)C(N)=O
Second: CC(C)(C)OC(=O)N1CCC[C@@H]1CNC1CC1
The Z score of the first is lower: 0.57 for the first, 0.86 for the second.

Going from `COC(=O)C1CN(C(=O)CCc2cnn(C)c2)CC1c1ccccc1` (centres undefined) to `CCn1cc(CN2CCN3C(=O)N(c4ccccc4)C(=O)[C@@H]3C2)cn1`, the Z score falls from 2.28 to 0.24.

First: Cc1ccncc1C(=O)N1CCCN(Cc2ccncc2)[C@H](c2ccccc2)CC(=O)NCC1
Second: COc1cccc(S(=O)(=O)N2CCCN(Cc3ccncc3)[C@H](c3ccccc3)CC(=O)NCC2)c1
The Z score of the first is higher: 0.48 for the first, -7.9 for the second.

Going from `O=C1C[C@@H](c2ccccc2)N(Cc2ccncc2)CCCNCCN1` to `O=C1Cc2cc(S(=O)(=O)Nc3ccccc3C(=O)NCc3ccco3)ccc2N1`, the Z score rises from 1.07 to 3.76.

Going from `COCCN1CC[C@H](c2ncnn2C2CCCCC2)C1` to `CCc1cc(C(=O)N2CC[C@@]3(CCCN(Cc4cccc(OC)c4)C3)C2)on1`, the Z score falls from 1.3 to 0.79.

First: CCc1nccc(CN2CCC[C@H](CS(C)(=O)=O)C2)n1
Second: CC(=O)NC[C@H]1CN(c2ccnc(C(C)(C)C)n2)CCO1
The Z score of the first is higher: 2.11 for the first, 1.4 for the second.

Compared with `Cn1cnc2c1CCN(C[C@H](O)c1ccccc1Cl)C2`, `CC(C)C(=O)NCC(=O)N1CC[C@@]2(CCCN(CCCc3ccccc3)C2)C1` is higher in Z score: 0.04 for the first, 1.41 for the second.

First: CC(C)C(=O)N(Cc1ccc(-c2ccc(Cl)cc2)o1)[C@H]1CCS(=O)(=O)C1
Second: CCC(=O)N(Cc1ccc(-c2ccc(Cl)cc2)o1)[C@H]1CCS(=O)(=O)C1
The Z score of the first is higher: -0.15 for the first, -8.22 for the second.

Going from `Cc1nnc(COc2cccc3c2OCCO3)s1` to `Cc1cc(C(=O)NC2(c3ncccn3)CCOCC2)c(C)s1`, the Z score falls from 2.16 to 0.7.

Compared with `CN(Cc1ccc2ccn(C)c2c1)C[C@H]1CCCCO1`, `O=C1CCCN1Cc1ncnn1Cc1ccc2c(c1)OCO2` is higher in Z score: 0.4 for the first, 0.57 for the second.

First: COc1ccc(Br)c(S(=O)(=O)NCC2(C)CCC2)c1
Second: COc1ccnc(-c2ccc(F)c3cccnc23)c1
The Z score of the first is lower: -0.23 for the first, 0.58 for the second.

Compared with `CNC(=O)c1cc(S(=O)(=O)N2CC=CC2)cn1C`, `CC(C)Cc1cnc(NC(=O)N[C@@]2(C)CCOC2)s1` is lower in Z score: 0.78 for the first, -1.23 for the second.

Compared with `CC(C)(C)OC(=O)N1CC2CC(=O)CC1C2` (centres undefined), `CC[C@H](C)N1CC(=O)N(c2ccns2)C1=O` is higher in Z score: -0.39 for the first, 2.59 for the second.

Compared with `CCc1cc(NC(=O)N[C@@H](C)c2nc(C(F)(F)F)no2)n(C)n1`, `COCc1cnc(NC(=O)NC2(c3ncccn3)CCOCC2)s1` is lower in Z score: 1 for the first, -0.94 for the second.
